# Where “and” joins values, the source holds several entries; their conditions need not be identical. Equal entries are not always repeated. Inconclusive results are not listed. Entries that show only a call come without a potency. A structure can be active in one record and inactive in another. Calls of active or inactive are those of the source. Unless noted, the call rests on the fitted dose curve; in most records, active means well fitted curve in the direction sought with a large enough effect in the repeat runs; inconclusive means weak or mixed curves; inactive means no such curve, though single readings can be large; an effect the other way counts as inactive or inconclusive.
# Assays:
# [1] = Caspase-3/7 induction in CHO-K1 cells by small molecules, qHTS assay (AID 1346980); further: nearly all actives have a fitted effect of over 15% in size
# Method in brief: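 Wild-type CHO-K1 cells exposed to compounds for 17hr at 37 C, 5% CO2. Caspase-3/7 activity then measured by Caspase-Glo 3/7 luminescence after 30min at room temperature.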
# [2] = Caspase-3/7 induction in HepG2 cells by small molecules, qHTS cell viability counter screen (AID 1346981); further: series mostly up to about 92 µM; nearly all actives have a fitted effect of over 30% in size
# Method in brief: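 CellTiter-Fluor fluorescence measured viability in the same wells used for Caspase-Glo 3/7. HepG2 (wild type) at 2,000 cells/well were pre-incubated 5 hr, dosed, and given reagent at 16 hr, with 1 hr further at 37C.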
# [3] = target: Nuclear receptor subfamily 1 group I member 2 (Homo sapiens) (UniProt O75469); experiment: Human pregnane X receptor (PXR) small molecule agonists, qHTS assay (AID 1346982); further: nearly all actives have a fitted effect of over 35% in size; further: potency means the concentration at half of the fitted maximal effect
# Chain of Nuclear receptor subfamily 1 group I member 2 (Homo sapiens) (O75469 whole entry, looked up): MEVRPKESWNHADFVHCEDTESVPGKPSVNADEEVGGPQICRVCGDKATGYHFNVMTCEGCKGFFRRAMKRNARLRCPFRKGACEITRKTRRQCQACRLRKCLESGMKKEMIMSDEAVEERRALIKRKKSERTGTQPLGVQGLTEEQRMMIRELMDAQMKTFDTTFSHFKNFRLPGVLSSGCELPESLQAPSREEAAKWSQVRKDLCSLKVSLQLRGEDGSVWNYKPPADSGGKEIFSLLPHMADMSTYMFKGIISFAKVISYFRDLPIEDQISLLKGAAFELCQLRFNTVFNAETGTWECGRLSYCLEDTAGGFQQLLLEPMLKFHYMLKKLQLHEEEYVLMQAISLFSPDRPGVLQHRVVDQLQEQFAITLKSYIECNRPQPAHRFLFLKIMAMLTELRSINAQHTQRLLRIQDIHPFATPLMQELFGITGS
# Method in brief: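 Agonist mode: luminescence from ONE-Glo after 24 h compound exposure at 37C in HepG2 cells carrying hPXR-responsive CYP3A4 luciferase, plated in charcoal-stripped serum medium 5 h beforehand.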
# [4] = target: Acetylcholinesterase (Homo sapiens) (UniProt P22303); experiment: Acetylcholinesterase (AChE) small molecule antagonists: colormetric cell-based qHTS assay (AID 1347395; calls by dose curve; further: nearly all actives have a fitted effect of over 30% in size; further: potency means the concentration at half of the fitted maximal effect)
# Chain of Acetylcholinesterase (Homo sapiens) (P22303 whole entry, looked up): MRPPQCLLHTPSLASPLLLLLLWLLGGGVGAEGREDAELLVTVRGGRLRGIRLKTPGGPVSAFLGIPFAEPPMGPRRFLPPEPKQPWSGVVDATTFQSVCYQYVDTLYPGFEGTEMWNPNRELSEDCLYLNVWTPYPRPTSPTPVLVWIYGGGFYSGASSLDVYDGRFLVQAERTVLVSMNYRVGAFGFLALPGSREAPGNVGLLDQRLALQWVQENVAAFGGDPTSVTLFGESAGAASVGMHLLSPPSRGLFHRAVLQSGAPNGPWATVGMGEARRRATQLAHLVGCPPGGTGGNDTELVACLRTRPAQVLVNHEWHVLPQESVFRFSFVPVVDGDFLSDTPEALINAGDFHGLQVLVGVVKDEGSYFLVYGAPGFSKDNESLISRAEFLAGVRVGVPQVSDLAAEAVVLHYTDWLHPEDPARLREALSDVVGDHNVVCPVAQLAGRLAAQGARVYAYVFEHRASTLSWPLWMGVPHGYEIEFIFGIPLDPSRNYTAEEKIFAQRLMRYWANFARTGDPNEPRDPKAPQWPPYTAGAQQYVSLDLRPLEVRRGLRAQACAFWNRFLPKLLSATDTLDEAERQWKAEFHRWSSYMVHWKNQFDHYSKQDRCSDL
# Method in brief: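 After overnight attachment at 37 C, SH-SY5Y cells get 30 min compound exposure; detection cocktail (acetylthiocholine, DTNB) then incubates 90 min at 37 C, and absorbance reflects AChE-generated thiocholine.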
# [5] = target: Acetylcholinesterase (Homo sapiens) (UniProt P22303); experiment: Acetylcholinesterase (AChE) small molecule antagonists: enzyme-based qHTS assay (AID 1347397; calls by dose curve; further: nearly all actives have a fitted effect of over 55% in size); conditions: Potency: AChE enzyme activity inhibition
# Method in brief: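 In this quantitative HTS, compounds from the Tox21 10K collection were preincubated 30 min at ambient temperature with recombinant human AChE dispensed at 50 mU/mL. Hydrolysis of acetylthiocholine was then followed for 10 min by DTNB colour development.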
# [6] = target: Acetylcholinesterase (Homo sapiens) (UniProt P22303); experiment: Acetylcholinesterase (AChE) small molecule antagonists: enzyme-based qHTS assay with human liver microsomes (AID 1347399; calls by dose curve; further: nearly all actives have a fitted effect of over 60% in size; further: potency means the concentration at half of the fitted maximal effect); conditions: Potency: qHTS inhibition
# Method in brief: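 Recombinant human AChE (50 mU/mL in the enzyme mix) and human liver microsomes (0.25 mg/mL final) were preincubated with compound and NADPH (0.25 mg/mL final) for 30 min at 37 C. Acetylthiocholine/DTNB was then added; thiocholine was read colorimetrically after 10 min at room temperature.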
# [7] = target: Cytochrome P450 2D6 (Homo sapiens) (UniProt P10635); experiment: Cytochrome P450 Family 2 Subfamily D Member 6 (CYP2D6) small molecule antagonists: luciferase reporter qHTS assay (AID 1671196); further: nearly all actives have a fitted effect of over 50% in size; further: potency means the concentration at half of the fitted maximal effect
# Chain of Cytochrome P450 2D6 (Homo sapiens) (P10635 whole entry, looked up): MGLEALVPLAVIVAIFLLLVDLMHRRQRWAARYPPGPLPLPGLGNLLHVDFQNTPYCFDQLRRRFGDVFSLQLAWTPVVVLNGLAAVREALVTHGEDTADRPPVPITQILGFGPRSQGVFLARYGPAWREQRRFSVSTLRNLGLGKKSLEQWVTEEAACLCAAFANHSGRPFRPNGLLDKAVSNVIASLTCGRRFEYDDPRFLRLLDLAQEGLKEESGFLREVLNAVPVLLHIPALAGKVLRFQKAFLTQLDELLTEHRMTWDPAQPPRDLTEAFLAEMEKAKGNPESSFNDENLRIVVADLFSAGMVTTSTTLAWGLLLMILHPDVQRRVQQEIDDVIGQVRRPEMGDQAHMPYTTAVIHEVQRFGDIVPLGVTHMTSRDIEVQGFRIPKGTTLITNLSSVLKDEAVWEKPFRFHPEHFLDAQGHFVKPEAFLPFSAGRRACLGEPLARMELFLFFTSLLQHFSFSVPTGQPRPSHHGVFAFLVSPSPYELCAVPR
# Method in brief: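 CYP2D6 activity was followed as luminescence from its luciferin product after a 1 h NADPH-driven reaction at room temperature. Enzyme-substrate mix and compound were pre-incubated for 10 min, and the signal was read 20 min after adding detection reagent.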
# [8] = target: Cytochrome P450 2C19 (Homo sapiens) (UniProt P33261); experiment: Cytochrome P450 Family 2 Subfamily C Member 19 (CYP2C19) small molecule antagonists: luciferase reporter qHTS assay (AID 1671197); further: nearly all actives have a fitted effect of over 65% in size; further: potency means the concentration at half of the fitted maximal effect
# Chain of Cytochrome P450 2C19 (Homo sapiens) (P33261 whole entry, looked up): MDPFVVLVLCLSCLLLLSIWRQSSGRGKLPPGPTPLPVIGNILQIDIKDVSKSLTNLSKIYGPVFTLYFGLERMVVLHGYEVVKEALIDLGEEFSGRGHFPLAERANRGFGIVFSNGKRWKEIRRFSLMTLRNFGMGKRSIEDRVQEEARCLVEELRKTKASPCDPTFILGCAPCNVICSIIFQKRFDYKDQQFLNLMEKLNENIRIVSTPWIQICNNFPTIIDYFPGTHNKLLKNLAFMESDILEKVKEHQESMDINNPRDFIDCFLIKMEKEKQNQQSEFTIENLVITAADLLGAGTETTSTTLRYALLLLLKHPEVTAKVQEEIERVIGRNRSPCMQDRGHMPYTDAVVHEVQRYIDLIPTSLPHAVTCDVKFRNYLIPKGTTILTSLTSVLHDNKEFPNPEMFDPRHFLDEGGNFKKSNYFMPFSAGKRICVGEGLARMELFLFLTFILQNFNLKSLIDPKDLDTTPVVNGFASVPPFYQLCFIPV
# Method in brief: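 Relative luminescence units recorded 20 min after the detection reagent stopped a 1 h, 37C CYP2C19 reaction on proluciferin substrate, which was started by NADPH regeneration following 10 min room-temperature compound preincubation; ketoconazole positive control.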
# [9] = target: Cytochrome P450 2C9 (Homo sapiens) (UniProt P11712); experiment: Cytochrome P450 Family 2 Subfamily C Member 9 (CYP2C9) small molecule antagonists: luciferase reporter qHTS assay (AID 1671198); further: nearly all actives have a fitted effect of over 50% in size; further: potency means the concentration at half of the fitted maximal effect
# Chain of Cytochrome P450 2C9 (Homo sapiens) (P11712 whole entry, looked up): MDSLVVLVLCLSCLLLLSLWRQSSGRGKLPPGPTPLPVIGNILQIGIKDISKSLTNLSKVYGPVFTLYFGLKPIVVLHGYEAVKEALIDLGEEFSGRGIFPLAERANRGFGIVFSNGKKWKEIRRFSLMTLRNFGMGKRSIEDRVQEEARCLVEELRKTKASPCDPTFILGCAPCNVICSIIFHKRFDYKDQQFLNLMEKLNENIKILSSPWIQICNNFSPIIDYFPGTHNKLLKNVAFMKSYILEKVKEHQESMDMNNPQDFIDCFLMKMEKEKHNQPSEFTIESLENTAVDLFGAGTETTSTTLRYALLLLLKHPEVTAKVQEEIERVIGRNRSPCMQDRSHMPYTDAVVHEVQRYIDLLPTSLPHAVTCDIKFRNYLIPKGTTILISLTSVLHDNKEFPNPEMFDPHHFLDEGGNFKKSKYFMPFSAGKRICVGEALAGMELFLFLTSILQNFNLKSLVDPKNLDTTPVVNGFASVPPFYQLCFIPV
# Method in brief: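 P450-Glo proluciferin substrate with CYP2C9 enzyme; 10 min RT preincubation, then NADPH regeneration 1 h at 37C; luciferin detection reagent 20 min RT, luminescence in relative luminescence units.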
# [10] = target: Voltage-gated inwardly rectifying potassium channel KCNH2 (Homo sapiens) (UniProt Q12809); experiment: Human Ether-a-go-go-Related Gene (hERG) channel small molecule antagonists: fluorescence cell-based qHTS assay (AID 1671200); further: nearly all actives have a fitted effect of over 50% in size; further: potency means the concentration at half of the fitted maximal effect
# Method in brief: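 In this thallium-flux screen, overnight-cultured U2OS cells bearing the channel are dye-loaded in darkness for an hour, rested 10 min at room temperature, and then monitored kinetically at 480/540 nm for two minutes post-stimulus.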
# [11] = target: Cytochrome P450 3A4 (Homo sapiens) (UniProt P08684); experiment: Cytochrome P450 Family 3 Subfamily A Member 4 (CYP3A4) small molecule antagonists: luciferase reporter qHTS assay (AID 1671201); further: nearly all actives have a fitted effect of over 50% in size; further: potency means the concentration at half of the fitted maximal effect
# Chain of Cytochrome P450 3A4 (Homo sapiens) (P08684 whole entry, looked up): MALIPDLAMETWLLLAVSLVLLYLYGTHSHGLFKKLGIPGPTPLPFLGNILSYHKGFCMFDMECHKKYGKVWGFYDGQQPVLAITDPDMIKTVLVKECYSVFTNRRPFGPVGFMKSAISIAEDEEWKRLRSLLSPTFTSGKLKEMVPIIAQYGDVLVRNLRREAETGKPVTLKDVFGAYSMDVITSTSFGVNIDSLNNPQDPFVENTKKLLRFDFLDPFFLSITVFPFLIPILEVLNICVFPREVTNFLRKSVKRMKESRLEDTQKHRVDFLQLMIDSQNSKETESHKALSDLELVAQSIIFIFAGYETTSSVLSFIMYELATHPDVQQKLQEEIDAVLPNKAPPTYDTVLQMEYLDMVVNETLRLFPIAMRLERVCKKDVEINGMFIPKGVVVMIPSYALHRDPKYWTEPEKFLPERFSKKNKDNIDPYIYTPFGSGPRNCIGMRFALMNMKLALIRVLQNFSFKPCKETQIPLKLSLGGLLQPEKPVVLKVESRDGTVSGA
# Method in brief: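 CYP3A4 activity was followed with a P450-Glo proluciferin substrate. Test compounds in DMSO were preincubated 10 min; NADPH regeneration then ran 1 h, and light output was read 20 min after detection reagent.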
# [12] = target: Nuclear receptor subfamily 1 group I member 2 (Rattus norvegicus) (UniProt Q9R1A7); experiment: Rat pregnane X receptor (rPXR) activation by small molecules, qHTS assay (AID 1346983); conditions: rPXR luciferase reporter cells, One-Glo luminescence, 24 h; stronger effect = higher value; further: nearly all actives have a fitted effect of over 20% in size
# Chain of Nuclear receptor subfamily 1 group I member 2 (Rattus norvegicus) (Q9R1A7 whole entry, looked up): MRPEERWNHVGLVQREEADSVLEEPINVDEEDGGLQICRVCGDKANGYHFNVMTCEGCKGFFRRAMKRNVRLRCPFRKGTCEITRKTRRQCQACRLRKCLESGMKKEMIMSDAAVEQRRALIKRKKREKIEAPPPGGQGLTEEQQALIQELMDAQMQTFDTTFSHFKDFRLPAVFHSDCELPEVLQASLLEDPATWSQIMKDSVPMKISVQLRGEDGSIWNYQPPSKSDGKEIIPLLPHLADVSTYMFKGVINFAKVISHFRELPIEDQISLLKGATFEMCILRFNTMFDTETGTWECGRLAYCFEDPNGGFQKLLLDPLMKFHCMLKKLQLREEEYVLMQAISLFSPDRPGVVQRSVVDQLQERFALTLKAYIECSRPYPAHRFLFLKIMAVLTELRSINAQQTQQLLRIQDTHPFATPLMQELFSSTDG
# Method in brief: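 Cell-based rPXR activation assay: rPXR cells, 2,000 per well, rested 5hr at 37 C, then exposed to compounds in DMSO for 24 hr at 37 C. Luciferase activity read by One-Glo luminescence after 30 min at room temperature.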
# [13] = target: Cytochrome P450 1A2 (Homo sapiens) (UniProt P05177); experiment: Cytochrome P450 Family 1 Subfamily A Member 2 (CYP1A2) small molecule antagonists: luciferase reporter qHTS assay (AID 1671199); further: nearly all actives have a fitted effect of over 50% in size; further: potency means the concentration at half of the fitted maximal effect
# Chain of Cytochrome P450 1A2 (Homo sapiens) (P05177 whole entry, looked up): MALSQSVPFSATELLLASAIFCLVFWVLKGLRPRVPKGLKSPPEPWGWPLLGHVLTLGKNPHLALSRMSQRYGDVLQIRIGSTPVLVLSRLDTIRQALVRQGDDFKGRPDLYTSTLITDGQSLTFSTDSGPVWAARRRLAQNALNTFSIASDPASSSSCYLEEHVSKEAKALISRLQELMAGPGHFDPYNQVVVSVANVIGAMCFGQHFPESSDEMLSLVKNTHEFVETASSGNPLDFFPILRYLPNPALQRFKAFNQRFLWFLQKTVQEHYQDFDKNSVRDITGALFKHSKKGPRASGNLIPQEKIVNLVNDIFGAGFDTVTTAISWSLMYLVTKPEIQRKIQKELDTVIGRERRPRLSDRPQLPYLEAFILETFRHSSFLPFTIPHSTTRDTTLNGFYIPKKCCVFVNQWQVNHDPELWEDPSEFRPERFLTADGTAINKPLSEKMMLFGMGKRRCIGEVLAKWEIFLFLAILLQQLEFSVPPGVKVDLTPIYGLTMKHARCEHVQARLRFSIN
# Method in brief: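 Luminescence from luciferin formed by CYP1A2 from a proluciferin substrate, read 20 min after detection reagent. Compound was pre-incubated 10 min with enzyme-substrate, and reaction started with NADPH regeneration solution for 1 h at room temperature; furafylline control.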
# [14] = target: Acetylcholinesterase (Homo sapiens) (UniProt P22303); experiment: Acetylcholinesterase (AChE) small molecule antagonists: fluorescence cell-based qHTS assay (AID 1347398; calls by dose curve; further: nearly all actives have a fitted effect of over 50% in size; further: potency means the concentration at half of the fitted maximal effect); conditions: Potency: AChE activity
# Method in brief: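 Cells (SH-SY5Y) attached overnight, were dosed with compound or DMSO vehicle for 30 min at 37 C, and then incubated 40 min at room temperature with acetylthiocholine and Thiolite Green; green fluorescence indexed AChE activity.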
Structure (SMILES),outcome [1],Potency [2],Potency [3],Potency [4],Potency [5],Potency [6],Potency [7],Potency [8],Potency [9],Potency [10],Potency [11],max activation [12],Potency [13],Potency [14]
OCCN(CCO)CCO,inactive,inactive,inactive,inactive,inactive,inactive,inactive,inactive,inactive,inactive,inactive,,,
O=[N+]([O-])c1ccc([As](=O)(O)O)cc1,inactive,inactive,inactive,inactive,inactive,inactive,inactive,inactive,inactive,,inactive,-0.802% (inactive),inactive,
CC(C)(Cl)Cl,inactive,inactive,inactive,inactive,inactive,inactive,inactive,40.6 µM (active) and 71 µM (active),inactive,,inactive,,inactive and 44.8 µM (active),
O=S(=O)(c1ccc(Cl)cc1)c1cc(Cl)c(Cl)cc1Cl,inactive,inactive,30.6 µM (active),inactive,inactive,inactive,inactive,251 nM (active) and 252 nM (active),28.3 µM (active),,inactive,,,inactive
CCOC(=O)c1ccccc1C(=O)OCC,inactive,inactive,inactive,,inactive,inactive,inactive,,,inactive,inactive,-0.77% (inactive),3.22 µM (active) and 3.17 µM (active),inactive
COC(=O)c1ccccc1C(=O)OC,inactive,inactive,inactive,inactive,inactive,inactive,inactive,71.4 µM (active),,inactive,inactive,,31.9 µM (active) and 25.2 µM (active),inactive
CCOP(OCC)OCC,inactive,inactive,inactive,inactive and 28.3 µM (active),inactive,inactive,91 µM (active) and 35.6 µM (active),inactive,,inactive,inactive,,inactive,inactive
ClCc1cccnc1,inactive,inactive,inactive,inactive,inactive,inactive,inactive,69.8 µM (active) and inactive,inactive,inactive,inactive,,62.2 µM (active) and inactive,
CCCCOC(=O)c1ccccc1C(=O)OCCCC,inactive,inactive,inactive,inactive,inactive,inactive,inactive,5.64 µM (active) and 3.99 µM (active),35.6 µM (active),inactive,inactive,,5.03 µM (active) and 8.94 µM (active),
CCCCCCCCCl,inactive,inactive,63.1 µM (active) and inactive,inactive,inactive,inactive,inactive,inactive,,inactive,inactive,,inactive,inactive
Cc1ccc([N+](=O)[O-])cc1C,inactive,inactive,inactive,inactive,inactive,inactive,inactive,inactive,inactive,inactive,inactive,,inactive,inactive
O=[N+]([O-])c1ccc(Oc2ccc(Cl)cc2Cl)cc1,inactive,inactive,54.8 µM (active) and inactive,63.6 µM (active) and inactive,inactive,inactive,22.6 µM (active),5.67 µM (active) and 5.64 µM (active),28.4 µM (active) and 31.7 µM (active),19.5 µM (active),inactive,,31.9 µM (active) and 22.4 µM (active),
CCOP(=S)(OCC)Oc1cnc2ccccc2n1,inactive,inactive,inactive and 30.6 µM (active),inactive and 35.6 µM (active),inactive,inactive and 1 µM (active),35.6 µM (active),inactive and 448 nM (active),inactive and 1.12 µM (active),inactive,inactive and 6.33 µM (active),,inactive and 2.24 µM (active),inactive and 35.6 µM (active)
O=c1n(Cl)c(=O)n(Cl)c(=O)n1Cl,inactive,inactive,inactive,,inactive,inactive,inactive,inactive,,inactive,inactive,0.0046% (inactive),inactive,
CC(C)C1(C)N=C(c2nc3ccccc3cc2C(=O)O)NC1=O (stereo not drawn),inactive,inactive,inactive,inactive,inactive,inactive,inactive,inactive,inactive,inactive,inactive,,inactive,inactive
C[C@]12CC[C@H]3[C@@H](CC[C@@]45O[C@@H]4C(O)=C(C#N)C[C@]35C)[C@@H]1CC[C@@H]2O,inactive,inactive,inactive,,inactive,inactive,inactive,inactive,,,inactive,-0.29% (inactive),inactive,
